The text below walks through data of PubChem BioAssay (EPA / NIEHS).

Experiment [1] can be described thus: ATG_GRE_CIS: Attagene CIS-FACTORIAL HepG2 Assay for human Glucocorticoid Response Elements (GRE) (AID 2282947). The conditions noted are these: HepG2 GRE cis-reporter, Attagene multiplex mRNA; actives raise or lower the signal. The gist of the method:
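Transient MRTU transfection of human HepG2 liver cells; cis-regulated reporters report endogenous factors. 24 h dosing → RNA isolation → RT-PCR → 6-FAM primer extension → HpaI cut → CE fragment analysis. Bidirectional fit, DMSO negative control.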

Experiment [2] is described as follows: ATG_ISRE_CIS: Attagene CIS-FACTORIAL HepG2 Assay for human Interferon Regulatory Factor 1 (IRF1) binding to an Interferon-Stimulated Response Element (ISRE) (AID 2282948). The conditions noted are these: HepG2 ISRE cis-reporter (Attagene), mRNA transcription readout; actives raise or lower the signal. The gist of the method:
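Transfected HepG2 (multiple reporter transcription units, cis elements) dosed 24 h. RNA → oligo(dT) RT → PCR → 6-FAM primer extension → HpaI → CE. DMSO = negative control/baseline.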

Experiment [3] can be described thus: ATG_M_32_CIS: Attagene CIS-FACTORIAL HepG2 Assay for M32 Transcription Factor (Internal Marker) (AID 2282949).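 Also: background control marker of the multiplexed CIS panel rather than a real target.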 The conditions noted are these: HepG2 Attagene cis-factorial M32 reporter, mRNA; actives raise or lower the signal. Put shortly:
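HepG2 cells transiently transfected with multiplexed cis-regulated reporter units, dosed 24 h. Reporter mRNA quantified by RT-PCR, 6-FAM labelling, HpaI digestion and capillary electrophoresis; bidirectional fit vs DMSO.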

Experiment [4] in a line: ATG_M_06_CIS: Attagene CIS-FACTORIAL HepG2 Assay for M06 Transcription Factor (Internal Marker) (AID 2282950). The conditions noted are these: HepG2 Attagene CIS-FACTORIAL M06 internal marker reporter; actives raise or lower the signal. The gist of the method: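 Internal background marker within multiplexed cis-reporter HepG2 system. Cells transiently transfected, dosed 24 h; reporter mRNA measured by RT-PCR, HpaI digestion and capillary electrophoresis. Bidirectional fit relative to DMSO.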

In experiment [5] the target is Hypoxia-inducible factor 1-alpha (Homo sapiens) (UniProt Q16665). Kind of experiment: ATG_HIF1a_CIS: Attagene CIS-FACTORIAL HepG2 Assay for human Hypoxia Inducible Factor 1 (HIF1A) (AID 2282951). The conditions noted are these: HepG2 Attagene cis-factorial HIF1a reporter transcription; actives raise or lower the signal. The gist of the method:
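After 24 h chemical exposure of reporter-transfected HepG2 cells, reporter cDNA was PCR-amplified, labelled by 6-FAM primer extension (2 min 95 C, 20 s 68 C, 10 min 72 C), HpaI-cut (2 h, 37 C) and analysed by CE.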

For experiment [6], the target named is Hepatocyte nuclear factor 6 (Homo sapiens) (UniProt Q9UBC0). Kind of experiment: ATG_HNF6_CIS: Attagene CIS-FACTORIAL HepG2 Assay for human Hepatocyte Nuclear Factor 6 (HNF6) (AID 2282952). The conditions noted are these: HepG2 Attagene cis-factorial HNF6 reporter transcription; actives raise or lower the signal. The gist of the method: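 Reporter mRNA induction or loss in HepG2 after 24 h exposure; transient cis-MRTU transfection; fragments quantified by capillary electrophoresis; bidirectional analysis, DMSO as negative control.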

Experiment [7] addresses Heat shock factor protein 1 (Homo sapiens) (UniProt Q00613). Kind of experiment: ATG_HSE_CIS: Attagene CIS-FACTORIAL HepG2 Assay for human Heat Shock Transcription Factor 1 (HSE) (AID 2282953). The conditions noted are these: HepG2 HSE cis-reporter, Attagene RNA transcription; actives raise or lower the signal. The gist of the method: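 HepG2 cells transfected with cis-promoter reporter units sensing endogenous transcription factor activity; reporter mRNA quantified 24 h post-dose by RT-PCR and capillary electrophoresis of 6-FAM-labelled products. Bidirectional fitting against DMSO.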

The nature of experiment [8]: ATG_MRE_CIS: Attagene CIS-FACTORIAL HepG2 Assay for human Metal Responsive Element (MRE) (AID 2282954). The conditions noted are these: HepG2 MRE cis-reporter transcription, Attagene multiplex; actives raise or lower the signal. The gist of the method:
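Transient MRTU transfection of HepG2 (FuGene 6); 24 h dosing; total RNA → oligo(dT) RT, PCR, 6-FAM primer extension, HpaI cut, CE. Bidirectional fit vs DMSO.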

Experiment [9] can be described thus: ATG_PBREM_CIS: Attagene CIS-FACTORIAL HepG2 Assay for human Phenobarbital-responsive Enhancer Module (PBREM) (AID 2282955). The conditions noted are these: HepG2 PBREM cis-reporter, Attagene multiplexed transcription; actives raise or lower the signal. The gist of the method: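 Measures endogenous factor action on a phenobarbital-responsive enhancer module. HepG2 transiently carrying cis reporters, 24 h treatment, mRNA read-out by RT-PCR plus capillary electrophoresis.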

The nature of experiment [10]: ATG_PXRE_CIS: Attagene CIS-FACTORIAL HepG2 Assay for human Pregnane X Receptor Element (PXRE) (AID 2282957). The conditions noted are these: HepG2 Attagene CIS-FACTORIAL PXRE reporter, mRNA; actives raise or lower the signal. Put shortly:
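Transiently transfected HepG2 cells were dosed and incubated for 24 h. RNA was then isolated, DNase-treated, reverse-transcribed and reporter sequences amplified. Labeled, HpaI-digested fragments were quantified by capillary electrophoresis against DMSO.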

The nature of experiment [11]: ATG_RORE_CIS: Attagene CIS-FACTORIAL HepG2 Assay for human RAR-related Orphan Receptor Element (RORE) (AID 2282959). The conditions noted are these: HepG2 Attagene cis-factorial RORE reporter, mRNA; actives raise or lower the signal. The gist of the method: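 A 24-hour exposure of transfected HepG2 hepatoma cells precedes RNA isolation and reporter RT-PCR. Labeled products are digested with HpaI and resolved by capillary electrophoresis, with gain or loss of signal scored relative to DMSO.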

Experiment [12] in a line: ATG_Sox_CIS: Attagene CIS-FACTORIAL HepG2 Assay for human SRY-box transcription factor (SOX) (AID 2282960). The conditions noted are these: HepG2 Attagene cis-factorial SOX reporter, mRNA; actives raise or lower the signal. Put shortly: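 HepG2, cis reporter units, 24 h exposure. Reporter mRNA: RT-PCR → FAM labelling → HpaI → CE fluorescence. Bidirectional fit vs DMSO.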

Experiment [13] concerns the target Transcription factor Sp1 (Homo sapiens) (UniProt P08047). Kind of experiment: ATG_Sp1_CIS: Attagene CIS-FACTORIAL HepG2 Assay for human Specificity Protein 1 (Sp1) (AID 2282961). The conditions noted are these: HepG2 Sp1 cis-reporter transcription, actives raise or lower the signal. The gist of the method: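 Liver-derived HepG2 cells, cis-element reporter library, 24 h treatment; RNA isolated, cDNA amplified with reporter-specific primers, FAM-labeled fragments sized on capillary analyzer. DMSO baseline, bidirectional curve fit.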

A short description of experiment [14]: ATG_SREBP_CIS: Attagene CIS-FACTORIAL HepG2 Assay for human Sterol Regulatory Element Binding (SREBP) (AID 2282962). The conditions noted are these: HepG2 Attagene cis-factorial SREBP reporter, mRNA; actives raise or lower the signal. The gist of the method: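 Transfected HepG2 (cis-regulated reporter library, endogenous TFs) → compound 24 h → total RNA → oligo(dT) RT → reporter-specific PCR → FAM primer extension, HpaI cut → CE fluorescence. Fit bidirectional vs DMSO.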

The target of experiment [15] is Signal transducer and activator of transcription 3 (Homo sapiens) (UniProt P40763). Briefly: ATG_STAT3_CIS: Attagene CIS-FACTORIAL HepG2 Assay for human Signal Transducer and Activator of Transcription 3 (STAT3) (AID 2282963). The conditions noted are these: HepG2, Attagene cis-factorial STAT3 reporter transcription; actives raise or lower the signal. The gist of the method:
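Endogenous STAT3-responsive cis-element activity was read in transiently transfected HepG2 cells after 24 h treatment. Reporter transcripts were quantified via RT-PCR and capillary electrophoresis, with DMSO as negative control and bidirectional curve fitting.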

The nature of experiment [16]: ATG_TA_CIS: Attagene CIS-FACTORIAL HepG2 Assay for human TA Basal Promoter (AID 2282964). The conditions noted are these: HepG2 Attagene CIS-factorial TA basal promoter reporter; actives raise or lower the signal. Put shortly: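 HepG2 cells transiently transfected with multiple reporter units under cis promoter elements, reporting endogenous transcription factor activity; this endpoint tracks the TA basal promoter as background control. Reporter mRNA after 24 h dosing measured by RT-PCR/capillary electrophoresis; bidirectional fits versus DMSO.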

The nature of experiment [17]: ATG_TCF_b_cat_CIS: Attagene CIS-FACTORIAL HepG2 Assay for human T-Cell-Factor with beta-catenin (TCF/b-cat) (AID 2282965). The conditions noted are these: HepG2 TCF/beta-catenin cis-reporter transcription, actives raise or lower the signal. The gist of the method: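 Endogenous transcription factor activity is captured through cis-promoter reporter constructs transiently introduced into human HepG2 liver cells. Induced reporter mRNA is measured after 24 h and fitted bidirectionally relative to DMSO.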

Experiment [18] concerns the target Paired box protein Pax-6 (Homo sapiens) (UniProt P26367). Kind of experiment: ATG_Pax6_CIS: Attagene CIS-FACTORIAL HepG2 Assay for human Paired Box 6 (PAX6) (AID 2282956). The conditions noted are these: HepG2 CIS-FACTORIAL PAX6 reporter transcription, RNA readout; actives raise or lower the signal. Put shortly:
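Transient MRTU transfection of HepG2 → compound exposure 24 h → TriZol RNA, oligo(dT) RT → PCR, 6-FAM primer extension, HpaI cut → capillary electrophoresis; activity fitted both directions against DMSO.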

A short description of experiment [19]: ATG_PPRE_CIS: Attagene CIS-FACTORIAL HepG2 Assay for human Peroxisome Proliferator-activated Response Element (PPRE) (AID 2282958). The conditions noted are these: HepG2 PPRE cis-element reporter, Attagene transcription factor profiling; actives raise or lower the signal. The gist of the method:
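PPRE activity in HepG2: transient cis-reporter transfection, 24 h compound incubation, reporter mRNA by RT-PCR and CE fluorescence; gain/loss fitted against DMSO.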

The source made the active and inactive calls. The calls were made as follows: active = hit-call score of the fitted dose curve at least 0.9, where 1 is the maximum; inactive = score below 0.9.

Chain of Signal transducer and activator of transcription 3 (Homo sapiens) (P40763 whole entry, looked up): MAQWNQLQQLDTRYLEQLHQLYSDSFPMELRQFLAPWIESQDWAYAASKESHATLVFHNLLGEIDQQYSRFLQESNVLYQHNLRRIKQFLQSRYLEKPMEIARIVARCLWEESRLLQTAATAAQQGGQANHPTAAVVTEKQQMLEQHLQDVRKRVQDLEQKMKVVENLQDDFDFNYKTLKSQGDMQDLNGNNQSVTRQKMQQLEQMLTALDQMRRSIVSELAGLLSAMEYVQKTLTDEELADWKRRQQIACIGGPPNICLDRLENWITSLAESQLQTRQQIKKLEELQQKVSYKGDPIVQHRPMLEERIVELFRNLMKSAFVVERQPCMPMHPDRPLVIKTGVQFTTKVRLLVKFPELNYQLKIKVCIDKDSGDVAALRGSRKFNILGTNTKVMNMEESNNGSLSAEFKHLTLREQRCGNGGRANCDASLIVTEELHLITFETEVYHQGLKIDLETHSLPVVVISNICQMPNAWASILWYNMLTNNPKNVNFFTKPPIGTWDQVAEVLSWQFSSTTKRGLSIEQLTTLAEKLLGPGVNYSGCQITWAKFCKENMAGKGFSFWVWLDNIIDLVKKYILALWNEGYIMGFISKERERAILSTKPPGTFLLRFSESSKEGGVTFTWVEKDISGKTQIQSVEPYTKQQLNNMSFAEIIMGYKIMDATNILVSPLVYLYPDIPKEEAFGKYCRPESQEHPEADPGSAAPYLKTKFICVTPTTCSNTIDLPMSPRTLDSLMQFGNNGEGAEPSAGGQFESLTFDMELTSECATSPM
Chain of Paired box protein Pax-6 (Homo sapiens) (P26367 whole entry, looked up): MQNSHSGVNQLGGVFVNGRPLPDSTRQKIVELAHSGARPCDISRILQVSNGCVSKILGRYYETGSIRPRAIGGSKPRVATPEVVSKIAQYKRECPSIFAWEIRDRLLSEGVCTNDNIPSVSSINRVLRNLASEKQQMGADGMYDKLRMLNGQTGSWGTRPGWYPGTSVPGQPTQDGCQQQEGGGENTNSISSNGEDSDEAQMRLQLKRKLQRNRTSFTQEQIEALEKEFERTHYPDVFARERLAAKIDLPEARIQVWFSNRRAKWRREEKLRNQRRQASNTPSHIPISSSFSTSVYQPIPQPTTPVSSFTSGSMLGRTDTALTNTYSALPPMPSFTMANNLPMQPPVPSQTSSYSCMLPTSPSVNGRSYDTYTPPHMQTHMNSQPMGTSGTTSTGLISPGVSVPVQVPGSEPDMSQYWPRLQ
Chain of Transcription factor Sp1 (Homo sapiens) (P08047 whole entry, looked up, the tested form may be a part): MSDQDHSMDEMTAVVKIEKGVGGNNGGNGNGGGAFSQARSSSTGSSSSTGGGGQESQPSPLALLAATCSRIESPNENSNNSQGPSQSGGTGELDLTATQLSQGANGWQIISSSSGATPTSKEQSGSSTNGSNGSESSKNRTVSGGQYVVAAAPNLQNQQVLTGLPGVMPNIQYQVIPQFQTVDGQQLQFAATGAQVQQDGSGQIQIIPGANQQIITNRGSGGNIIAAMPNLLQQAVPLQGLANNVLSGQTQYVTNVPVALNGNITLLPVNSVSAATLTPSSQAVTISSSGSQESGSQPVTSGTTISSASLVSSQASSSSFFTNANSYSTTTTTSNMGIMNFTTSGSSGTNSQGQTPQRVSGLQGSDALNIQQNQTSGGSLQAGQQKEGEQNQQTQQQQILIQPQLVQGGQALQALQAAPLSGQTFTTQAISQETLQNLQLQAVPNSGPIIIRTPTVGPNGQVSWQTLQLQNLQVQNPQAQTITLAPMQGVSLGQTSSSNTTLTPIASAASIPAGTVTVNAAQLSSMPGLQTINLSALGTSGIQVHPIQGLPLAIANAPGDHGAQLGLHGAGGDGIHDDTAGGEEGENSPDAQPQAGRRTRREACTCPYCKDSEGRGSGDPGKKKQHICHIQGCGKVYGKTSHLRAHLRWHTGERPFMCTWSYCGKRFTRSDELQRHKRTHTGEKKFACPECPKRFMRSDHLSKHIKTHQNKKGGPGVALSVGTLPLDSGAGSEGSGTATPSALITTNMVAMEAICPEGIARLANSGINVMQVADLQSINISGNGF
Chain of Hepatocyte nuclear factor 6 (Homo sapiens) (Q9UBC0 whole entry, looked up, the tested form may be a part): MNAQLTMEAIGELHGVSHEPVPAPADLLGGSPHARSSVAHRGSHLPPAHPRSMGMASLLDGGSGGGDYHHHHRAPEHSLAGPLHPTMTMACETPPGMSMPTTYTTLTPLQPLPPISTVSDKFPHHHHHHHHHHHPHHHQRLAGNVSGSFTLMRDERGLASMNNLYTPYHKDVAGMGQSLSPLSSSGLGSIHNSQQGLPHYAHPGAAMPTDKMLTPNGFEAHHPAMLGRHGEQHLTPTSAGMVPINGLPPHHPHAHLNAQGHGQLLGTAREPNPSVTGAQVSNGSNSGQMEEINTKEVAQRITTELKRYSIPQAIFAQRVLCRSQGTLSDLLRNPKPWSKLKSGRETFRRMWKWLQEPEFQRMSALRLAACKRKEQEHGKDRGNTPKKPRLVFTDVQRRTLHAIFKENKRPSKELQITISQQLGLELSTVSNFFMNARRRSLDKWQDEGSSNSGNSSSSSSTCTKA
Chain of Hypoxia-inducible factor 1-alpha (Homo sapiens) (Q16665 whole entry, looked up): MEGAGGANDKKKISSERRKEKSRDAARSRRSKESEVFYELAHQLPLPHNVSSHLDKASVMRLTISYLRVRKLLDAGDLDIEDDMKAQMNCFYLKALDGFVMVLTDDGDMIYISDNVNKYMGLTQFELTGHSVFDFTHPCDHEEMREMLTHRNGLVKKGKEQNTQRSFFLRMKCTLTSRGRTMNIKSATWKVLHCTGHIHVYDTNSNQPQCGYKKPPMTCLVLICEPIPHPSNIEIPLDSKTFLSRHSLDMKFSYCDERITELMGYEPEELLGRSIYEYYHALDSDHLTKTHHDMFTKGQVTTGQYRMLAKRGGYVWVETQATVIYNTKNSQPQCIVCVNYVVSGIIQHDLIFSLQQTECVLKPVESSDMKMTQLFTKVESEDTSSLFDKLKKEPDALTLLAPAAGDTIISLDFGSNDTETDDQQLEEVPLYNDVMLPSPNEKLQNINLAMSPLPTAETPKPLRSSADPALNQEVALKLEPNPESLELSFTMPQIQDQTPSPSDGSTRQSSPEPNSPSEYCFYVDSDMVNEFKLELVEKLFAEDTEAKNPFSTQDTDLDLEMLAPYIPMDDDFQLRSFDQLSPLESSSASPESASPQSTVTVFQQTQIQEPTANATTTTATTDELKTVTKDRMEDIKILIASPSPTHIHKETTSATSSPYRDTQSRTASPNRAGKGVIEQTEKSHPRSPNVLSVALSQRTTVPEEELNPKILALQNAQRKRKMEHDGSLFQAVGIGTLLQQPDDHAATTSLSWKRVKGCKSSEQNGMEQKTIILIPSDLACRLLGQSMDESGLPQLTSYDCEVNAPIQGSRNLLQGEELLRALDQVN
Chain of Heat shock factor protein 1 (Homo sapiens) (Q00613 whole entry, looked up): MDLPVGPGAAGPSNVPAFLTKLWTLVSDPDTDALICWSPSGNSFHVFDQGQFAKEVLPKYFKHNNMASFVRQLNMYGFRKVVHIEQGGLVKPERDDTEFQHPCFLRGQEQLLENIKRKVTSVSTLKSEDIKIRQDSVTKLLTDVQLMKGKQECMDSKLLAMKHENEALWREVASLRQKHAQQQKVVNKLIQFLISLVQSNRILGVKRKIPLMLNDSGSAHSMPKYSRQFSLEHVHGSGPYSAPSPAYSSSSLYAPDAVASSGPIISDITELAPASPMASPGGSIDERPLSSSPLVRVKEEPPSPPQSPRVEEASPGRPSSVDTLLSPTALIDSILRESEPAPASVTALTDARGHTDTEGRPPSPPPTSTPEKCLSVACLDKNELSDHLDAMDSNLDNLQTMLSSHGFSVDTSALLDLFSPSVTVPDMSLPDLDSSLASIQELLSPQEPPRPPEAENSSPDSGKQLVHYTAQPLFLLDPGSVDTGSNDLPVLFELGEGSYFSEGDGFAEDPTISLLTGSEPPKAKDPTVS

On to `Oc1ccc2ccc3cccc4ccc1c2c34`, for which the molecule was called inactive in [1], in experiment [2], in [3], in experiment [4], in experiment [6] and in experiment [7]. The outcome in experiment [8], in experiment [9], in experiment [11], in experiment [12], in [13] and in experiment [14] was inactive. Further, the molecule was classed as inactive in [15], in experiment [16] and in experiment [17]. In addition, the values for the half-maximal activity concentration (AC50) in experiment [5] and in [10] were 1.17 nM (active) and 13 µM (active), respectively.

In the case of `C=CCc1ccc2c(c1)OCO2`, the result in experiment [2], in experiment [3], in experiment [4], in [5], in experiment [6] and in experiment [7] was inactive. Further, the molecule was called inactive in [8], in [9], in [18], in experiment [10], in [11] and in experiment [12]. Moreover, the result in [13], in experiment [14], in experiment [15], in experiment [16] and in experiment [17] was inactive.

Consider `Cc1ccc(N)cc1`, for which the call in experiment [2], in experiment [3], in experiment [4], in experiment [5], in experiment [6] and in [7] was inactive. Further, the call in experiment [8], in experiment [9], in [18], in [10], in [11] and in experiment [12] was inactive. In addition, the result in experiment [13], in experiment [14], in experiment [15], in experiment [16] and in experiment [17] was inactive.

Consider `[As]#[In]`, for which the molecule was called inactive in experiment [1], in [2], in [3], in experiment [4], in experiment [5] and in [6]. Also, the molecule was called inactive in [7], in [8], in experiment [9], in experiment [11], in experiment [12] and in [13]. Further, the molecule was classed as inactive in experiment [14], in [15], in experiment [16] and in [17]. Also, the AC50 (commonly the concentration at which the activity in the assay is half-maximal) in [10] is 49.9 µM (active).

In the case of `CCC12COCN1COC2`, the call in experiment [2], in experiment [3], in experiment [4], in [5], in experiment [6] and in experiment [7] was inactive. The result in experiment [8], in experiment [9], in [10], in experiment [19], in experiment [11] and in experiment [12] was inactive. Moreover, the outcome in [13], in experiment [14], in experiment [15], in experiment [16] and in experiment [17] was inactive.

Consider `CCOc1cccc(C2(N3CCN(c4ccccc4)CC3)CCC(C)CC2)c1` (stereo not drawn), for which the outcome in experiment [1], in [2], in experiment [3], in experiment [4], in experiment [5] and in experiment [6] was inactive. Further, the call in experiment [8], in experiment [9], in [18], in experiment [10], in [11] and in [12] was inactive. The result in experiment [13], in experiment [14], in experiment [16] and in experiment [17] was inactive.

Turning to `c1ccc(N=Nc2ccccc2)cc1`, the molecule was classed as inactive in [1], in experiment [2], in experiment [3], in [4], in [5] and in [6]. In addition, the outcome in experiment [7], in experiment [8], in experiment [9], in [10], in experiment [11] and in experiment [12] was inactive. Further, the call in [13], in [14], in [15], in experiment [16] and in experiment [17] was inactive.
